Assay [1] is described as follows: qHTS assay to test for compound auto fluorescence at 535 nm (green) in HEK293 cells (AID 720680). On the technique in general: qHTS replaces the single test concentration by a dilution series.
A short description of assay [2]: qHTS assay to test for compound auto fluorescence at 460 nm (blue) in HEK293 cell free culture (AID 720681). The essentials:
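Blue fluorescence (Ex 405/Em 460 nm, triamterene-equivalent) was read immediately after pin transfer of compound or DMSO into medium (DMEM, 10% FBS) without cells.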

Assay [3] can be described thus: qHTS assay to test for compound auto fluorescence at 535 nm (green) in HEK293 cell free culture (AID 720682). The essentials:
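No cells present: wells hold DMEM supplemented with 10% FBS, into which compound or vehicle is pinned. Green emission is then recorded (485 nm excitation, 535 nm emission) and scaled to fluorescein.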

Assay [4] is described as follows: qHTS assay to test for compound auto fluorescence at 590 nm (red) in HEK293 cell free culture (AID 720683). In short, it runs like this:
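Red-channel autofluorescence of compounds in culture medium (DMEM, 10% FBS), no cells, measured at 540/590 nm. Rose Bengal sodium is the reference fluorophore for equivalence.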

The nature of assay [5]: qHTS assay to test for compound auto fluorescence at 590 nm (red) in HepG2 cell free culture (AID 720684). The essentials: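 Steps: dispense MEM/10% FBS medium, no cells; pin compound or DMSO vehicle; read red channel, Ex/Em 540/590 nm. Output given as Rose Bengal sodium equivalents.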
Assay [6] in a line: qHTS assay to test for compound auto fluorescence at 460 nm (blue) in HepG2 cell free culture (AID 720685). The essentials: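 Compound (23 nL) or DMSO pinned into cell-free MEM with 10% FBS; blue fluorescence read at 405/460 nm excitation/emission, expressed as auto-fluorescence equivalency to triamterene.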
Assay [7] is described as follows: qHTS assay to test for compound auto fluorescence at 535 nm (green) in HepG2 cell free culture (AID 720686).
Assay [8] can be described thus: qHTS assay to test for compound auto fluorescence at 460 nm (blue) in HepG2 cells (AID 720687). In short, it runs like this: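 Blue-channel autofluorescence (Ex/Em 405/460 nm, triamterene-equivalent) was measured after 1 hr compound exposure at 37 C, 5% CO2. Cells were HepG2, plated overnight at 37 C in MEM plus 10% FBS.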
Assay [9] addresses Glucocorticoid receptor (Homo sapiens) (UniProt P04150). As to the kind of experiment: qHTS assay to identify small molecule agonists of the glucocorticoid receptor (GR) signaling pathway (AID 720691; active = well fitted activation curve with a large enough effect in the signal ratio in the repeat runs, not every such curve was filed as active; inconclusive = weak or mixed curves, or effect the other way; inactive = no such curve, though single readings can be large or run the other way; the % refers to the signal ratio; also: potency is read from the fitted curve at half-maximal effect). In short, it runs like this: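 qHTS in GR-bla HeLa cells: 4 h settling at 37 C/5% CO2, 18 h compound incubation at 37 C, 2 h LiveBLAzer B/G FRET substrate at room temperature, fluorescence intensity measured.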

Assay [10] can be described thus: qHTS assay to identify small molecule antagonists of the glucocorticoid receptor (GR) signaling pathway - cell viability counter screen (AID 720693). Also: nearly all actives have a fitted effect of over 55% in size.
A short description of assay [11]: qHTS assay for identifying genotoxic compounds that show differential cytotoxicity against isogenic chicken DT40 cell lines with known DNA damage response pathways - wild type cell line (AID 743012). Also: nearly all actives have a fitted effect of over 60% in size. Also: potency is read from the fitted curve at half-maximal effect. The essentials: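 First, wild type DT40 cells were plated at 300 per well and equilibrated about 0.5 h at 37 C/5% CO2. Next, compounds in DMSO were added and exposure lasted 40 h. Finally, CellTiter-Glo was added for 30 min at room temperature and luminescence recorded.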

Assay [12] can be described thus: qHTS assay for identifying genotoxic compounds that show differential cytotoxicity against isogenic chicken DT40 cell lines with known DNA damage response pathways - Rad54/Ku70 mutant cell line (AID 743015). Also: nearly all actives have a fitted effect of over 60% in size. Also: potency is read from the fitted curve at half-maximal effect.
Assay [13] is described as follows: qHTS assay to identify small molecule antagonists of the androgen receptor (AR) signaling pathway - cell viability counter screen (AID 743033; also: nearly all actives have a fitted effect of over 45% in size; also: potency is read from the fitted curve at half-maximal effect).
Assay [14] can be described thus: qHTS assay to identify small molecule antagonists of the androgen receptor (AR) signaling pathway using the MDA cell line - cell viability counter screen (AID 743041; also: nearly all actives have a fitted effect of over 45% in size). The essentials:
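Cells were plated at 3,000 per well and left 5 h. Compounds in DMSO were then pinned in, followed by R1881. After 16 h at 37C, CellTiter-Fluor fluorescence gave viability.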

Assay [15] can be described thus: qHTS assay for identifying genotoxic compounds that show differential cytotoxicity against isogenic chicken DT40 cell lines with known DNA damage response pathways - Rev3 mutant cell line (AID 743014). Also: nearly all actives have a fitted effect of over 55% in size. Also: potency is read from the fitted curve at half-maximal effect.
The target in assay [16] is Androgen receptor (Homo sapiens) (UniProt P10275). In words: qHTS assay to identify small molecule agonists of the androgen receptor (AR) signaling pathway (AID 743036; active = well fitted activation curve with a large enough effect in the signal ratio in the repeat runs, with a control signal flat, not every such curve was filed as active; inconclusive = weak or mixed curves, or effect the other way; inactive = no such curve, though single readings can be large or run the other way; the % refers to the signal ratio). The essentials:
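Quantitative HTS of the Tox21 10K library in HEK293 cells bearing a stably integrated UAS-controlled beta-lactamase reporter. Compound exposure lasted 16 h at 37C. Reporter activity was detected by FRET substrate fluorescence after 2 h at room temperature.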

For assay [17] the target is unchanged. In words: qHTS assay to identify small molecule antagonists of the androgen receptor (AR) signaling pathway using the MDA cell line (AID 743042; also: nearly all actives have a fitted effect of over 55% in size; also: potency is read from the fitted curve at half-maximal effect). The essentials: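 Antagonist mode: compounds plus R1881 agonist added to MDA-kb2 AR-luc cells, incubated 16 h at 37C. Luciferase reporter luminescence quantified, with multiplexed CellTiter-Fluor readout for cell viability.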

Assay [18] in a line: qHTS assay to identify small molecule antagonists of the thyroid receptor (TR) signaling pathway - cell viability counter screen (AID 743064). Also: nearly all actives have a fitted effect of over 50% in size. Also: potency is read from the fitted curve at half-maximal effect. In short, it runs like this: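 Rat GH3 pituitary tumor cells stably expressing two TR response elements driving luciferase were plated, rested 4 h, then dosed with library compounds and T3 (1 nM final). After 23.5 h at 37 °C, CellTiter-Fluor was added for 30 min and fluorescence recorded.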

The nature of assay [19]: qHTS assay to identify small molecule antagonists of the thyroid receptor (TR) signaling pathway (AID 743065). Also: nearly all actives have a fitted effect of over 55% in size. Also: potency is read from the fitted curve at half-maximal effect. The essentials:
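Antagonism measured as loss of luciferase signal in GH3 cells stably carrying a TRE-luciferase reporter, co-treated with compound and T3 (1 nM final) for 23.5 h at 37 C. Viability was read in the same well by CellTiter-Fluor.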

In assay [20] the target is Glucocorticoid receptor (Homo sapiens) (UniProt P04150). In words: qHTS assay to identify small molecule antagonists of the glucocorticoid receptor (GR) signaling pathway (AID 720692; active = well fitted inhibition curve with a large enough effect in the signal ratio in the repeat runs, not every such curve was filed as active; inconclusive = weak or mixed curves, or effect the other way; inactive = no such curve, though single readings can be large or run the other way; the % refers to the signal ratio; also: potency is read from the fitted curve at half-maximal effect). In short, it runs like this: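 Inhibition of glucocorticoid signalling is measured in HeLa cells with a GRE-controlled beta-lactamase reporter; cells are co-treated with compound and 5 nM dexamethasone (final) for 18 h before FRET substrate readout.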

“And” between values parts separate entries of the source, which are not always exact repeats. Identical values can stand only once. Some compounds were tested as several samples or in several runs, with calls that do not always agree. The source made the active and inactive calls. Unless noted, calls follow the shape of the dose curve; as a rule, active = well fitted curve in the direction sought with a large enough effect in the repeat runs; inconclusive = weak or mixed curves; inactive = no such curve, though single readings can be large; an effect the other way counts as inactive or inconclusive.

Chain of Glucocorticoid receptor (Homo sapiens) (P04150 whole entry, looked up): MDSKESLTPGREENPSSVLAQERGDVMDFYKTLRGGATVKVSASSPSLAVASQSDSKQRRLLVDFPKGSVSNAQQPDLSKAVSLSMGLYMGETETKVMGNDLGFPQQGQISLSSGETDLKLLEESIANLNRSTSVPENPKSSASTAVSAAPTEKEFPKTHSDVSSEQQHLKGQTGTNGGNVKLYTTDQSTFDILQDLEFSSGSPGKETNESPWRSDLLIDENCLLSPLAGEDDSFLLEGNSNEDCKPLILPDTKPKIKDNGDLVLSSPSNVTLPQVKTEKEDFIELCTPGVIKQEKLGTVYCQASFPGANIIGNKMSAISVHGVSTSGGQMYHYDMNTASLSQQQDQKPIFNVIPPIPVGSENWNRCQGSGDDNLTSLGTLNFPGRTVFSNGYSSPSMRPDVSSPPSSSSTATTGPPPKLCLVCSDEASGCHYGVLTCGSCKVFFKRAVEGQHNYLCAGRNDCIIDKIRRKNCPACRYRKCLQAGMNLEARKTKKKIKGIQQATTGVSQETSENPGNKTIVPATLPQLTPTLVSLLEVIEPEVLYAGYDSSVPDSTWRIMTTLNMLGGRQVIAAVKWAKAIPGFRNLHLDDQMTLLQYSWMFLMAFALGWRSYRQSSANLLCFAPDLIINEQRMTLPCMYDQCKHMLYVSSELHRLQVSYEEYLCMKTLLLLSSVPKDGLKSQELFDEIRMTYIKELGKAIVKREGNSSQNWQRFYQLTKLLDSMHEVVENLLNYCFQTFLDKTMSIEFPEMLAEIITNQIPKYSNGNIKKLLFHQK
Chain of Androgen receptor (Homo sapiens) (P10275 whole entry, looked up): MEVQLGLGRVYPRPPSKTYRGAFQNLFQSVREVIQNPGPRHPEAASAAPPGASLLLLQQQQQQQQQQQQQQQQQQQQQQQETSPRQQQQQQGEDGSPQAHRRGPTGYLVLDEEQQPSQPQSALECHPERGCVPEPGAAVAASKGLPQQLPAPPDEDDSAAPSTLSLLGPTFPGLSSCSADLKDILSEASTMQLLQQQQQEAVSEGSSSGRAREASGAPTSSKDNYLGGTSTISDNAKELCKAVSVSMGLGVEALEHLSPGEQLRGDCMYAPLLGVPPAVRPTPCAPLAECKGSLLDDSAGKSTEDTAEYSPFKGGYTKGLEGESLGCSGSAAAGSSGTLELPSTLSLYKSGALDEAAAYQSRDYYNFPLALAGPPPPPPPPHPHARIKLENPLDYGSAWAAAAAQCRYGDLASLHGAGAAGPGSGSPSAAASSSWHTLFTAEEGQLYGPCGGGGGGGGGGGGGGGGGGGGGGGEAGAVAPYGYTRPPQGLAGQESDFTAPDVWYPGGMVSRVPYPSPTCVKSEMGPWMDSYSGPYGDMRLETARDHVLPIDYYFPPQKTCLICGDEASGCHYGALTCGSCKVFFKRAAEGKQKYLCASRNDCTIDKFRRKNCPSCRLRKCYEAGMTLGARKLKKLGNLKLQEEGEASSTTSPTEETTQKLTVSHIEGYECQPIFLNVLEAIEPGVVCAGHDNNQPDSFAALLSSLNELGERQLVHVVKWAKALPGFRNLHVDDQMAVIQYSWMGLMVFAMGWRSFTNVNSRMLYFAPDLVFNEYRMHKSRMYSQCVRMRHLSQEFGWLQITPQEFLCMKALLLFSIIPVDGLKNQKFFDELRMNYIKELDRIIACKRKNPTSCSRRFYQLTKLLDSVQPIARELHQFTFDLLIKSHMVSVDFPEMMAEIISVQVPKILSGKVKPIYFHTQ

As to `CC(C)Oc1ccc2c(=O)c(-c3ccccc3)coc2c1`, the Potency entry in assay [1], in assay [3], in [4], in assay [5], in assay [7] and in assay [9] was “inactive” in each case. For the same molecule, the Potency result in [10], in assay [13] and in [14] was “inactive” throughout. In addition, the outcome in assay [2], in [6] and in [8] was inactive. The Potency in [11] is 6.68 µM (active); in assay [12], 9.44 µM (active).

As for `OCCO`, the Potency entry in [1], in [3], in [4], in assay [5], in [7] and in assay [10] was “inactive” in each case. For the same molecule, the Potency result in assay [11], in [15], in assay [12], in assay [13], in assay [14] and in [17] was “inactive” each time. Also, the Potency result in assay [18] and in assay [19] was “inactive” in each case. Besides, the molecule was classed as inactive in assay [2], in assay [6], in [8] and in assay [16].

Take `O=c1oc(=O)c2cc3c(=O)oc(=O)c3cc12`: the Potency result in [1], in assay [3], in assay [4], in assay [5], in [7] and in assay [10] was “inactive” throughout. The Potency entry in assay [11], in assay [15], in [12], in [13], in [14] and in assay [18] was “inactive” in each case. Besides, in [19], the Potency entry was “inactive”. The result in assay [2], in assay [6] and in [8] was inactive.

Regarding `NNc1ccc(C(=O)O)cc1`, the Potency result in [1], in assay [3], in assay [4], in [5], in assay [7] and in assay [10] was “inactive” in each case. The Potency result in assay [11], in [12], in assay [13], in assay [14] and in assay [18] was “inactive” in each case. Further, the molecule was classed as inactive in assay [2], in assay [6] and in [8].

For the molecule `Nc1ccccc1N`, the Potency entry in [1], in assay [3], in [4], in assay [5], in [9] and in assay [10] was “inactive” each time. Besides, the Potency result in assay [13], in assay [14] and in assay [18] was “inactive” in each case. For the same molecule, the call in [2], in assay [6] and in [8] was inactive. Moreover, the Potency is 3.86 µM (active) in assay [11]; 31.4 µM (active) and 10.3 µM (active) in assay [15]; 62.6 µM (active) and 9.15 µM (active) in assay [12].

For `COc1cccc2c1C(=O)c1c(O)c3c(c(O)c1C2=O)C[C@@](O)(C(=O)CO)C[C@@H]3O[C@H]1C[C@H](N)[C@H](O)[C@H](C)O1`, the Potency entry in [1], in [3], in [4], in [5], in assay [7] and in [20] was “inactive” each time. For the same molecule, the Potency entry in assay [13] and in assay [14] was “inactive” throughout. In addition, the outcome in assay [2], in [6] and in assay [8] was inactive. Moreover, the Potency was 535 nM [inconclusive] (active) and 174 nM (active) in assay [9]; “inactive and 66.8 nM (active) and 24.3 nM (active)” in assay [11]; “inactive and 84.1 nM (active) and 9.7 nM (active)” in [15]; “inactive and 10.6 nM (active) and 3.1 nM (active)” in [12]; “inactive and 1.68 µM (active) and 122 nM (active)” in [18].

Take `CC(C(=O)O)c1cccc(C(=O)c2ccccc2)c1` (stereo not drawn): the Potency result in assay [1], in assay [3], in [4], in assay [5], in assay [7] and in assay [10] was “inactive” in each case. Also, the Potency entry in assay [11], in assay [12], in assay [13], in [14] and in assay [18] was “inactive” in each case. Besides, the molecule was called inactive in assay [2], in assay [6] and in [8].

As for `C[Si](C)(C)O[Si](C)(C)C`, the Potency entry in assay [1], in assay [3], in [4], in assay [5], in assay [7] and in assay [10] was “inactive” each time. In addition, the Potency result in assay [11], in assay [15], in assay [12], in [13], in [14] and in assay [18] was “inactive” throughout. Besides, the result in [2], in assay [6] and in [8] was inactive.

Turning to `Nc1ccc(Nc2ccccc2)cc1`, the Potency entry in assay [1], in assay [3], in [4], in [5], in assay [7] and in [9] was “inactive” throughout. The Potency entry in assay [10], in assay [13] and in assay [14] was “inactive” in each case. Further, the molecule was called inactive in assay [2], in assay [6] and in assay [8]. The Potency is 30.6 µM (active) in assay [11]; 54.5 µM (active) and 43.3 µM (active) in assay [12]; 60.4 µM (active) and 30.6 µM (active) and 34.4 µM (active) in assay [18].

With `Nc1ncn([C@@H]2O[C@H](CO)[C@@H](O)[C@H]2O)c(=O)n1`, the Potency entry in [1], in assay [3], in [4], in assay [5], in [7] and in assay [9] was “inactive” each time. For the same molecule, in assay [14], the Potency result was “inactive”. The molecule was classed as inactive in assay [2], in assay [6], in assay [8] and in assay [16]. For the same molecule, the Potency in assay [20] was 3.01 µM (active) and 1.74 µM (active); in assay [11], 1.88 µM (active) and 1.54 µM (active); in [12], 841 nM (active) and 386 nM (active); in [17], 5.96 µM (active) and 2.73 µM (active); in assay [18], 5.31 µM (active) and 9.69 µM (active); in [19], 7.5 µM (active) and 9.69 µM (active).

Take `Cc1ccc(C)c(O)c1C`: the Potency result in assay [1], in assay [3], in assay [4], in assay [5], in assay [7] and in assay [9] was “inactive” each time. Further, the Potency entry in assay [20], in assay [10], in assay [11], in assay [15], in assay [12] and in [13] was “inactive” in each case. The Potency entry in assay [14], in [17], in [18] and in assay [19] was “inactive” throughout. The result in [2], in assay [8] and in assay [16] was inactive.

Take `CC(C)=CCCC(C)CCO` (stereo not drawn): the Potency entry in assay [1], in assay [3], in [4], in assay [5], in assay [7] and in assay [10] was “inactive” each time. For the same molecule, the Potency entry in assay [13], in [14] and in assay [18] was “inactive” throughout. The outcome in assay [2], in [6] and in [8] was inactive. In addition, the Potency in assay [11] was 61.1 µM (active); in [15], “inactive and 30.6 µM (active)”; in assay [12], “inactive and 27.3 µM (active)”.

`c1ccc2sc(SSN3CCOCC3)nc2c1`: the Potency entry in [1], in [3], in assay [4], in [5], in [7] and in assay [10] was “inactive” each time. Moreover, the call in [2], in [6] and in assay [8] was inactive. For the same molecule, the Potency is 2.43 µM (active) in assay [11]; 9.67 µM (active) and 2.73 µM (active) in assay [15]; 13.7 µM (active) and 2.17 µM (active) in assay [12]; 4.36 µM (active) in [13]; 15.3 µM (active) and 24.3 µM (active) in assay [18]; 13.7 µM (active) and 15.4 µM (active) in assay [19].

These data come from PubChem BioAssay (Tox21).
